Inconclusive results are not listed. Entries that show only a call come without a potency. Values without a mark were called inactive. The source made the active and inactive calls. The call rests on the fitted dose curve; in most records, active means well fitted curve in the direction sought with a large enough effect; inconclusive means small, poorly fitted or top-dose-only effect, or another doubt; inactive means no such curve, though single readings can be large; an effect the other way counts as inactive or inconclusive.
Assays:
[1] = qHTS of pediatric cancer cell lines to identify multiple opportunities for drug repurposing: Primary screen for NB-EBc1 cells (AID 1347095)
Method in brief: (§1)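 500-1,000 cells/well; 5 h pre-incubation 37 °C/5% CO2; compound pinned; 48 h; CellTiter-Glo, 15 min RT; luminescence. MIPE 11-pt from 0.78 nM, NPC 8-pt from 0.59 nM final. Bortezomib 2.3 µM final as positive control.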

[2] = qHTS of pediatric cancer cell lines to identify multiple opportunities for drug repurposing: Primary screen for U-2 OS cells (AID 1347096); further: nearly all actives have a fitted effect of over 50% in size
Method in brief: (§2)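 Viability after 48 h compound treatment at 37C, 500-1,000 cells/well, read as ATP luminescence with CellTiter-Glo. Primary screens used 11-point (MIPE, 0.78 nM-46 µM) or 8-point (NPC, 0.59 nM-46 µM) final concentrations; follow-up screens used 11-point dilutions.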

[3] = qHTS of pediatric cancer cell lines to identify multiple opportunities for drug repurposing: Primary screen for Saos-2 cells (AID 1347097); further: nearly all actives have a fitted effect of over 40% in size
Method in brief: as §1

[4] = qHTS of pediatric cancer cell lines to identify multiple opportunities for drug repurposing: Primary screen for BT-12 cells (AID 1347101); further: nearly all actives have a fitted effect of over 25% in size
Method in brief: (§3)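 Cells (500-1,000/well) rested 5 h, then received compounds for 48 h; metabolically active cells were measured by CellTiter-Glo luminescence. Final concentrations spanned up to 46 µM (MIPE, 11-point) or 0.59 nM-46 µM (NPC, 8-point) in primary screens, 11-point in follow-ups.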

[5] = qHTS of pediatric cancer cell lines to identify multiple opportunities for drug repurposing: Primary screen for OHS-50 cells (AID 1347103); further: nearly all actives have a fitted effect of over 40% in size
Method in brief: as §3

[6] = qHTS of pediatric cancer cell lines to identify multiple opportunities for drug repurposing: Primary screen for RD cells (AID 1347104); further: nearly all actives have a fitted effect of over 55% in size
Method in brief: as §1

[7] = qHTS of pediatric cancer cell lines to identify multiple opportunities for drug repurposing: Primary screen for MG 63 (6-TG R) cells (AID 1347105); further: nearly all actives have a fitted effect of over 50% in size
Method in brief: as §1

[8] = qHTS of pediatric cancer cell lines to identify multiple opportunities for drug repurposing: Primary screen for control Hh wild type fibroblast cells (AID 1347106); further: nearly all actives have a fitted effect of over 55% in size
Method in brief: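 Cells (500-1,000/well) in growth media were settled 5 h at 37 degrees C, then given compounds for 48 h. Viability was read as CellTiter-Glo luminescence. Primary runs used MIPE at 11 points (0.78 nM-46 µM) and NPC at 8 points (0.59 nM-46 µM); follow-ups used 11 points.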

[9] = qHTS of pediatric cancer cell lines to identify multiple opportunities for drug repurposing: Confirmatory screen for NB1643 cells (AID 1347109); further: nearly all actives have a fitted effect of over 45% in size
Method in brief: as §2

[10] = qHTS of pediatric cancer cell lines to identify multiple opportunities for drug repurposing: Confirmatory screen for A673 cells (AID 1347110); conditions: A673 Ewing sarcoma cell viability; further: nearly all actives have a fitted effect of over 65% in size
Method in brief: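 qHTS titration format: primary MIPE 0.78 nM-46 µM (11 pts), NPC 0.59 nM-46 µM; confirmation 11 pts. 48 h, CTG luminescence.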

[11] = qHTS of pediatric cancer cell lines to identify multiple opportunities for drug repurposing: Confirmatory screen for SK-N-MC cells (AID 1347111); conditions: SK-N-MC cell viability;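 further: cells exposed to compound for 48 h before the readout; nearly all actives have a fitted effect of over 70% in size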
Method in brief: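 SK-N-MC cells at 500-1,000 cells/well in growth media were pre-incubated 5 h, then exposed to compounds at 11-point dilutions for 48 h at 37 degrees C, 5% CO2. Viability was read as CellTiter-Glo luminescence.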

[12] = qHTS of pediatric cancer cell lines to identify multiple opportunities for drug repurposing: Confirmatory screen for LAN-5 cells (AID 1347113); further: nearly all actives have a fitted effect of over 65% in size
Method in brief: as §2

[13] = qHTS of pediatric cancer cell lines to identify multiple opportunities for drug repurposing: Primary screen for SK-N-SH cells (AID 1347098); further: nearly all actives have a fitted effect of over 65% in size
Method in brief: as §3

[14] = qHTS of pediatric cancer cell lines to identify multiple opportunities for drug repurposing: Primary screen for Rh18 cells (AID 1347102); further: nearly all actives have a fitted effect of over 65% in size
Method in brief: as §2

[15] = qHTS of pediatric cancer cell lines to identify multiple opportunities for drug repurposing: Primary screen for Rh30 cells (AID 1347107); further: nearly all actives have a fitted effect of over 75% in size
Method in brief: as §2

[16] = qHTS of pediatric cancer cell lines to identify multiple opportunities for drug repurposing: Primary screen for Rh41 cells (AID 1347108); further: nearly all actives have a fitted effect of over 70% in size
Method in brief: as §1

[17] = qHTS of pediatric cancer cell lines to identify multiple opportunities for drug repurposing: Primary screen for NB1643 cells (AID 1347099); further: nearly all actives have a fitted effect of over 50% in size
Method in brief: as §1

[18] = qHTS of pediatric cancer cell lines to identify multiple opportunities for drug repurposing: Primary screen for LAN-5 cells (AID 1347100)
Method in brief: as §2

[19] = qHTS of pediatric cancer cell lines to identify multiple opportunities for drug repurposing: Confirmatory screen for BT-12 cells (AID 1347112); further: nearly all actives have a fitted effect of over 55% in size
Method in brief: as §2

[20] = qHTS of pediatric cancer cell lines to identify multiple opportunities for drug repurposing: Confirmatory screen for DAOY cells (AID 1347114); further: nearly all actives have a fitted effect of over 65% in size
Method in brief: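 Viability measured as metabolically active cells via CellTiter-Glo luminescence following 48 hours of compound exposure, 11-point dilutions in confirmatory testing. 500-1,000 cells/well plated 5 hours before dosing; controls were DMSO and 2.3 µM bortezomib.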
Potency means the concentration at half of the fitted maximal effect.

| Compound | Potency [1] | Potency [2] | Potency [3] | Potency [4] | Potency [5] | Potency [6] | Potency [7] | Potency [8] | Potency [9] | Potency [10] | Potency [11] | Potency [12] | Potency [13] | Potency [14] | Potency [15] | Potency [16] | Potency [17] | Potency [18] | Potency [19] | Potency [20] |
| --- | --- | --- | --- | --- | --- | --- | --- | --- | --- | --- | --- | --- | --- | --- | --- | --- | --- | --- | --- | --- |
| Oc1c(Br)cc(Br)c2cccnc12 | 10.6 µM (active) | inactive | 11.9 µM (active) | 27.6 µM (active) | 15.5 µM (active) | 23.7 µM (active) | 21.1 µM (active) | inactive | 26.1 µM (active) | 11.7 µM (active) | 1.17 µM (active) | 18.5 µM (active) |  |  |  |  |  |  |  |  |
| O=C(CS)Nc1ccccc1 |  | inactive |  | inactive | inactive |  | inactive | 16.8 µM (active) |  |  |  |  | inactive | inactive | inactive | 21.1 µM (active) |  |  |  |  |
| Cc1c(C(=O)O)c(O)cc2c1C(=O)c1c(O)c([C@@H]3O[C@H](CO)[C@@H](O)[C@H](O)[C@H]3O)c(O)c(O)c1C2=O |  | inactive |  |  |  | inactive |  |  |  |  |  |  | inactive |  | inactive |  | inactive |  |  |  |
| COC(=O)C1=C(C)NC(C)=C(C(=O)OCC(C)=O)C1c1ccccc1[N+](=O)[O-] (stereo not drawn) |  | inactive |  |  |  |  |  |  |  |  |  |  |  | inactive | inactive | inactive |  | inactive |  |  |
| C#CC1(O)CC[C@H]2[C@@H]3CCC4=CCCC[C@@H]4[C@H]3CC[C@@]21C (stereo partly drawn) | inactive |  |  |  |  | inactive | 21.1 µM (active) | inactive |  |  |  |  | 24.4 µM (active) | inactive | inactive | inactive |  | inactive |  |  |
| COc1cccc2c1C(=O)c1c(O)c3c(c(O)c1C2=O)C[C@@](O)(C(=O)CO)C[C@@H]3O[C@H]1C[C@H](N)[C@H](O[C@@H]2CCCCO2)[C@H](C)O1 | 0.075 µM (active) |  | 2.66 µM (active) | 1.55 µM (active) | 0.777 µM (active) | 8.41 µM (active) | 0.841 µM (active) |  |  | 3.29 µM (active) | 1.65 µM (active) |  | 0.097 µM (active) | 15 µM (active) |  | 8.41 µM (active) | 0.596 µM (active) | 0.266 µM (active) | 13.1 µM (active) | 11.7 µM (active) |
| NC(=O)C(c1ccccc1)(c1ccccc1)[C@@H]1CCN(CCc2ccc3c(c2)CCO3)C1 |  | inactive |  | inactive |  | inactive | inactive | inactive |  |  |  |  | inactive |  | inactive | inactive | inactive | inactive |  |  |
| c1ccc(CCNc2nc(-c3ccccc3)cs2)cc1 |  | inactive |  |  |  |  | inactive | inactive |  |  |  |  |  | inactive | inactive | inactive | inactive | inactive |  |  |
| Nc1ccc(O)c([N+](=O)[O-])c1 | inactive | inactive |  |  | inactive | inactive | inactive | inactive |  |  |  |  |  | inactive | inactive | inactive | inactive |  |  |  |
| CCCC(=O)OC[C@@H](OC(=O)CCC)[C@@H](OC(=O)CCC)[C@H](Cn1c2nc(=O)[nH]c(=O)c-2nc2cc(C)c(C)cc21)OC(=O)CCC |  | inactive |  | 27.6 µM (active) |  |  | inactive | inactive |  |  |  |  | inactive |  | inactive |  | inactive |  |  |  |
| CCCSc1ccc2nc(NC(=O)OC)[nH]c2c1 | 0.266 µM (active) |  | 4.22 µM (active) | 2.76 µM (active) | 0.872 µM (active) |  | 0.668 µM (active) | inactive | 2 µM (active) | 2 µM (active) | 1.58 µM (active) | 8.91 µM (active) |  |  | inactive |  |  | 1.19 µM (active) | 25.1 µM (active) | 1.26 µM (active) |
| CN(C)c1ccc(C(=C2C=CC(=[N+](C)C)C=C2)c2ccccc2)cc1 |  | 1.33 µM (active) | 0.0531 µM (active) | 0.174 µM (active) | 0.0347 µM (active) | 0.0596 µM (active) | 0.106 µM (active) | 23.7 µM (active) | 0.657 µM (active) | 0.293 µM (active) | 0.369 µM (active) | 0.737 µM (active) | 1.09 µM (active) | 0.075 µM (active) | 0.473 µM (active) | 0.0944 µM (active) | 0.133 µM (active) |  | 1.85 µM (active) | 0.657 µM (active) |
| Nc1nc2ccc([N+](=O)[O-])cc2s1 | inactive |  | inactive |  | 25.2 µM (active) | inactive | inactive | inactive |  |  |  |  |  |  | inactive | inactive |  | inactive |  |  |
| Nc1cc(-c2ccncc2)c[nH]c1=O |  | inactive | inactive | inactive | inactive | inactive | inactive | inactive |  |  |  |  | inactive | inactive | inactive | inactive | inactive |  |  |  |

From PubChem BioAssay (NCATS)
